Assay results as given in PubChem BioAssay AID504847 (National Center for Advancing Translational Sciences (NCATS), 2011).
Hit rate of the full screen: of about 400,000 compounds, about 3,700 (0.93%) were called active. Another 3% or so got no clear call; they are omitted. The call rests on the fitted dose curve; in most records, active means well fitted inhibition curve with a large enough effect; inconclusive means small, poorly fitted or top-dose-only effect, or another doubt; inactive means no such curve, though single readings can be large or run the other way. This excerpt belongs to a sample that is enriched for actives.

target: Vitamin D3 receptor (Homo sapiens) (UniProt P11473); test: Inhibitors of the vitamin D receptor (VDR): qHTS; conditions: VDR-SRC2-3 peptide fluorescence polarization, 2 h; max response, negative = inhibition: hits give low values
Method in brief: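 Signal is fluorescence polarization, reporting how far test compounds block the interaction of VDR with the SRC2-3 coregulator peptide after a 2 h room-temperature incubation.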
On the % scale 0 is the no-effect control and ±100 the full control effect; potency means the concentration at half of the fitted maximal effect.

Vitamin D3 receptor (Homo sapiens), sequence (P11473 whole entry, looked up): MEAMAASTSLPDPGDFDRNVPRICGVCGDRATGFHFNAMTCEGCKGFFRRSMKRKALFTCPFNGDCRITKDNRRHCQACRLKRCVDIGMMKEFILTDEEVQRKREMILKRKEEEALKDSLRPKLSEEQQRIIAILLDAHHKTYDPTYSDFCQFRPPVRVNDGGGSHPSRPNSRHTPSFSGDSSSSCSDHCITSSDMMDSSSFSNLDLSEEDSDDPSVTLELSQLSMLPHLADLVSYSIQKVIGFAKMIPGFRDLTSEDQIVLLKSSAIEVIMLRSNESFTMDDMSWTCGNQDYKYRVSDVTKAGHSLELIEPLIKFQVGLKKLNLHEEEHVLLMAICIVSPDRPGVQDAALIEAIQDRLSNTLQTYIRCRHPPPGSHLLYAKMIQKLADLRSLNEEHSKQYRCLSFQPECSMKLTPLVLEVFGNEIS

Max response, negative = inhibition, inactive:
O=C(CSc1nc(-c2cccc(F)c2)[nH]c1-c1ccccc1)Nc1ccc2c(c1)OCO2 -7.99%
O=c1[nH]c2ccccc2s1 1.06%
CCOc1ccc(S(=O)(=O)N2CCN(C(=S)NCC3CCCO3)CC2)cc1 (centres undefined) 28.2%
COc1ccc(CNC(=O)CSc2nc3ccccc3nc2Cc2ccccc2)cc1 -10.7%
CCN(CCCNC(=O)c1cc2cc3cc(OC)ccc3nc2s1)c1ccccc1 -7.19%
O=C1CC(c2ccccc2)CC2=C1C(c1ccco1)n1nc(C(F)(F)F)nc1N2 (centres undefined) -0.088%
CCN(CC)CCNC(=O)Cn1ncc2c3ccccc3n(Cc3ccccc3C)c2c1=O 13.4%
O=C(c1cccc(Cl)c1)N1CCN(CCc2ccncc2)CC1 9.31%
Cc1ccc2nc(-c3ccc(C)c(NC(=O)Cc4ccccc4)c3)oc2c1 -21.8%
CCOC(=O)c1c(S(=O)(=O)N2CCCC(C(=O)NCc3ccc(F)cc3)C2)c(C)n(CC)c1C (centres undefined) 12%
COc1ccccc1-c1nc(N2CCN(C)CC2)c2ccccc2n1 -9.82%
COCCNC(=O)c1ccc2c(c1)N(Cc1cccc(Cl)c1)C(=O)c1ccccc1S2(=O)=O 5.24%
C=C1C(=CC=C2CCC[C@@]3(C)[C@@H]2CC[C@H]3[C@H](C)CCCC(C)C)C[C@@H](O)C[C@@H]1O 8.33%
CCOc1cccc(C(=O)Nc2nnc(S(=O)(=O)N(C)c3ccc(C)cc3)s2)c1 -4.91%
Clc1cccc(-n2ncc3c(NCCc4ccccc4)ncnc32)c1 2.94%
Cc1ccc(OCC(=O)Nc2ccc(OCc3cc(=O)n4c(C)csc4n3)cc2)cc1C -8.2%
O=C(Nc1cccc(F)c1)c1cc(-c2ccco2)nc2ccccc12 -14.8%
O=C(NC1CC(=O)N(c2ccc(Cl)cc2)C1)C1CCCC1 (centres undefined) -5.32%
Cc1ccc(C2=C/C(=C\c3cccnc3)C(=O)O2)cc1 -0.781%
COc1ccc(Cn2c(=O)n(-c3ccccc3C)c(=O)c3c4c(sc32)CN(C(C)=O)CC4)cc1 7.19%
Cc1ccc(C)c(NC(=O)C2CCCN(S(=O)(=O)c3cn(C)cn3)C2)c1 (centres undefined) 2.5%
COc1ccccc1CNC(=O)CCCCn1c(=O)c2ccccc2n(CC(=O)Nc2cc(Cl)ccc2C)c1=O -8.69%
COc1ccc(-c2nc3cnc(Oc4ccccc4)nc3n(Cc3cccs3)c2=O)cc1 -0.524%
COc1ccc(NC(=O)CCCc2nnc3n(CCC(C)C)c(=O)c4sccc4n23)c(OC)c1 -1.71%
O=C(CCN1CCN(C/C=C/c2ccccc2)CC1)Nc1ccccc1Cl -1.78%
CCOc1ccc(CC(=O)NCCc2csc3nc(-c4ccccc4F)nn23)cc1 13.3%
Cc1cccc(C(CC(=O)NCC2(c3ccccc3)CCCC2)c2ccccc2)c1O (centres undefined) -3.18%
O=c1cc2nc(-c3ccccc3)nc(SCCOc3ccc(Cl)cc3)n2[nH]1 11.1%
CC(C)(C)c1ccc(C(=O)N2CCC(c3nc(-c4ccc(S(=O)(=O)N5CCCC5)cc4)no3)CC2)cc1 -2.01%
COc1ccccc1CNC(=O)c1ccc(-n2c(C)cc3c2CCCC3)cc1 13.6%
COc1ccccc1N1CCN(C(CNC(=O)C(=O)NCc2ccc(C)cc2)c2cccnc2)CC1 (centres undefined) 1.11%
O=C(O)c1ccccc1NC(=O)c1ccccc1-c1ccccc1C(=O)O -22.4%
NCCCNCCCCN(CCCN)/[N+]([O-])=N/O 8.85%
CCc1ccc(NC(=O)c2cc(S(=O)(=O)N3CCCC(C)C3)cn2C)cc1 (centres undefined) 9.47%
CN(C(=O)CSc1nc2ccc(NC(=O)COc3ccccc3)cc2s1)c1ccccc1 3.21%
COc1ccc(-c2nc(Cn3c(=O)cc(C)c4c(C)nn(-c5ccccc5)c43)c(C)o2)c(OC)c1 3.2%
CCN1C(=O)c2ccccc2Sc2ccc(NC(=O)Cc3ccc(OC)cc3)cc21 7.46%
COc1ccc(C(=O)CSc2c(C(C)C)cnc3c2c(=O)n(C)c(=O)n3C)cc1 -4.32%
CCCCCCCC1=Cc2ccc(F)cc2C(C(C(=O)OC)C(=O)OC)N1C(=O)OC (centres undefined) 2.51%
Cn1cc(-c2nc3cnc(N4CCNCC4)nc3n(CCC#N)c2=O)c2ccccc21 -5.94%
CC(C)c1ccc(C2C(C#N)=C(N)Oc3c2oc(CO)cc3=O)cc1 (centres undefined) -3.81%
COc1ccc(S(=O)(=O)Nc2cccc3cccnc23)c(N)c1 -18.8%
CCc1nn(CC(=O)N2CCN(c3ccc(Cl)cc3)CC2)c(=O)c2cc3occc3n12 22.3%
C[C@H]1CCC[C@@]2(C)CCCC[C@]12O 0.107%
CCCCn1c(=O)c2oc3ccccc3c2n(CC(=O)Nc2ccccc2OC)c1=O 4.96%
CC(C)Oc1ccc(NC(=O)c2cc3ccccc3o2)cc1 10.8%
O=C(Nc1ccccc1-c1ccccc1)c1ccccc1[N+](=O)[O-] -7.79%
Cc1cc(NC(=O)C2CCC(CNS(=O)(=O)c3ccc(Br)s3)CC2)ccc1Br (centres undefined) -18%
CN(C)c1nccc(NCc2ccccc2)c1C#N 28.6%
Cc1ccc(-c2nn(CC(C)(C)C)c3ncnc(N)c23)cc1 -0.691%
Cc1cccc(N2C(=O)c3ccc(C(=O)Nc4cccc(C(=O)O)c4)cc3C2=O)c1 13.1%
CCCCCCCC[C@@H](O)/C=C/C=C/C=C\[C@@H](O)CCCC(=O)O 10.9%
COc1ccc(-n2c(SC)nc(O)cc2=O)cc1 -7.87%
CCOc1ccc(Nc2c(S(=O)(=O)c3ccccc3)cnc3ccccc23)cc1 -2.09%
CC(C)Cn1c(=O)c2ccccc2n2c(-c3cccc(Cl)c3)nnc12 21.6%
O=C(Nc1ccc(N2CCOCC2)cc1)c1ccc(-c2ccccc2[N+](=O)[O-])o1 -16.6%
Cc1cc(C)cc(-n2ccnc2SCC(=O)Nc2nc3ccccc3s2)c1 -5.28%
COc1cc(OC)c2c(c1Cl)OC1(C2=O)C(O)=CC(=O)CC1C (centres undefined) 1.06%
COc1cc(CNC2CCCC2)c(Br)cc1OCc1ccccc1 18.9%
CNC(=O)c1csc(-c2ccccc2)n1 4.33%
C[C@@H]1O[C@@H](OC[C@H]2O[C@@H](Oc3c(-c4cccc(O)c4O)oc4cc(O)cc(O)c4c3=O)[C@H](O)[C@@H](O)[C@@H]2O)[C@H](O)[C@H](O)[C@H]1O 2.29%
COc1ccc(NC(=O)CSc2nc3ncccc3[nH]2)c(OC)c1 22.9%
O=C(CSc1nnnn1C1CCCC1)N1CCCCC1 12.7%
CCOc1ccccc1NC(=O)C1=C(C)Nc2ncnn2C1c1ccc(NC(C)=O)cc1 (centres undefined) 6.42%
CCNCCC(=O)N1c2ccccc2Sc2ccc(NC(=O)OCC)cc21 -7.06%
Cc1ccc(NC(=O)Cc2ccc(NC(=O)N3CCCCc4ccccc43)cc2)cc1 6.32%
CCN1CCN(c2cc(C)c3cc(NC(=O)c4cc(Cl)ccc4OC)ccc3n2)CC1 -8.13%
COc1cccc2c1cc1c(=O)n(CC(=O)N3CCN(c4cccc(Cl)c4)CC3)nc(C)n12 -15.1%
COc1cccc(Cn2c(=O)c(-c3ccccc3)nc3cnc(OC)nc32)c1 -7.36%
CCOC(=O)c1cc2c(=O)n3ccccc3nc2n(CC2CCCO2)c1=NC(=O)c1ccccc1F (centres undefined) -16%
COc1ccc(CNc2nc(-c3ccc(Cl)cc3)nn2S(=O)(=O)c2ccc(C)cc2)cc1 -0.454%

Potency, active:
CSc1ccccc1C(=O)Nc1cccc(C(C)=O)c1 39.8 µM
CCCCc1nn(-c2ccccc2C(F)(F)F)c(=O)n1Cc1ccc(-c2ccccc2S(=O)(=O)NC(=O)c2sccc2C)cc1 44.7 µM
COc1ccc(Br)cc1/C=N/Nc1ccc(S(=O)(=O)Nc2ccccc2C(=O)O)cc1[N+](=O)[O-] 79.4 µM
Cc1ccc(Cn2c(=O)n(CCCC(=O)NCc3ccccc3Cl)c(=O)c3ccccc32)cc1 89.1 µM
COC(=O)c1cccc(-n2[nH]nnc2=S)c1 79.4 µM
O=C1NN(c2ccccc2)C(=O)/C1=C/c1ccc(-c2cccc(C(=O)O)c2)o1 89.1 µM
O=C1C(Cl)=C(Oc2ccccc2)C(=O)c2ccccc21 7.08 µM
COC(=O)c1sc(-c2ccc(C(C)(C)C)cc2)cc1NC(=O)/C=C/C(=O)O 28.2 µM
CCS(=O)(=O)c1cc([N+](=O)[O-])c(Sc2ccccc2N)s1 28.2 µM
CC1CCCN(C(=O)c2cc(-c3ccco3)nc3ccccc23)C1 (centres undefined) 35.5 µM
CCN1/C(=C/C(=S)Nc2ccccc2)Sc2ccccc21 70.8 µM
CCCC[C@H]1C(=O)N(c2ccccc2)N(c2ccc(O)cc2)C1=O 10 µM
O=C(Oc1ccccc1C(=S)N1CCCCC1)c1cc([N+](=O)[O-])cc([N+](=O)[O-])c1 89.1 µM
O=C1/C(=C\c2ccc([N+](=O)[O-])cc2)CS(=O)(=O)C/C1=C/c1ccc([N+](=O)[O-])cc1 39.8 µM
CC(Sc1nnnn1C1CCCCC1)C(=O)O (centres undefined) 79.4 µM
O=C(O)c1ccc2c(c1)C(=O)N(c1ccc(/C=C/C(=O)c3ccccc3)cc1)C2=O 20 µM
Cc1c(S(=O)(=O)O)oc2c1C(=O)C(=O)c1c-2ccc2c1CCCC2(C)C 8.91 µM
O=c1cc(CO)oc(C(Nc2cccc(C(F)(F)F)c2)c2ccccn2)c1O (centres undefined) 50.1 µM
